According to the supplement of paper PMC10011410:
± gives the standard deviation of the averaged measurements.

System: AmpC beta-lactamase (E. coli)
Assay: AmpC inhibition relative to DMSO; higher = more inhibition
Method in brief: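 Percent inhibition was calculated against solvent-only wells. Each value is the mean of four technical replicates, taken from rates read as absorbance at 482 nm over 5 min after nitrocefin addition and background-subtracted against enzyme-free wells. Before nitrocefin went in, compounds (4, 11, 33 and 100 μM) sat with 5 nM E. coli AmpC β-lactamase for 5 min at RT in 50 mM sodium phosphate, pH 7.0, 1.0% DMSO, with or without 0.01% Triton X-100.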

[1] = 4 µM, detergent: 0.01% Triton X-100
[2] = 11 µM, detergent: 0.01% Triton X-100
[3] = 33 µM, detergent: 0.01% Triton X-100
[4] = 100 µM, detergent: 0.01% Triton X-100
[5] = 100 µM, detergent: no detergent

Structure (SMILES) | AmpC inhibition [1] [%] | AmpC inhibition (4 µM, detergent: no detergent) [%] | AmpC inhibition [2] [%] | AmpC inhibition (11 µM, detergent: no detergent) [%] | AmpC inhibition [3] [%] | AmpC inhibition (33 µM, detergent: no detergent) [%] | AmpC inhibition [4] [%] | AmpC inhibition [5] [%]
CCCCCCCCCCCCCCCc1cccc(O)c1C(=O)O | 6.97 ± 5.3 | 25.7 ± 18 | 6.87 ± 8.5 | 97.15 ± 0.48 | 5.05 ± 6.1 | 100 ± 3.9 | 7.84 ± 4 | 99.49 ± 0.71
O=C(OCC)/C(C(OCC)=O)=C\CCCCCCCCCCCCCC | 5.31 ± 3.4 | -0.349 ± 2.3 | 1.25 ± 19 | 41.5 ± 10 | 6.47 ± 3.7 | 50.3 ± 16 | 1.39 ± 4.3 | 86.8 ± 6.6
O=C1/C(=C/c2ccc(O)c(Br)c2)CCC/C1=C\c1ccc(O)c(Br)c1 | 4.59 ± 5 | 7.44 ± 6.5 | 9.28 ± 8.5 | 55.4 ± 9.9 | 5.98 ± 3.4 | 78.6 ± 1.3 | -4.62 ± 5.8 | 81.8 ± 1.7
CCCCCCCc1ccc(CCc2cccc(O)c2C(=O)O)cc1 | 1.37 ± 5 | -4.68 ± 3.5 | 8.12 ± 2.9 | 61 ± 10 | 9.04 ± 3.8 | 97.2 ± 1.9 | 8.27 ± 3.7 | 99.4 ± 1.4
CCCCCCCCCCCC1=C(O)C(=O)C=C(O)C1=O | 8.62 ± 5.2 | -3.71 ± 8 | 2.92 ± 1.7 | 17.5 ± 8.6 | 3.12 ± 4.7 | 60.9 ± 17 | 5.91 ± 2.8 | 92.1 ± 5.4
O=C(NNS(=O)(=O)c1ccccc1F)c1cc(F)cc(-c2ccccn2)c1 | 10.7 ± 1.2 | 1.11 ± 11 | 5.78 ± 2.7 | 8.02 ± 4.7 | -0.0162 ± 1.5 | 4.81 ± 1.3 | 0.832 ± 4.9 | 5.91 ± 3.5
C=C(C)[C@@H](CC=C(C)C)C[C@@]12C[C@@H](CC=C(C)C)C(C)(C)[C@@](CC=C(C)C)(C(=O)/C(=C(\O)c3ccc(O)c(O)c3)C1=O)C2=O | 13.6 ± 17 | 0.481 ± 8.4 | -2 ± 19 | 17.9 ± 7.4 | 5.26 ± 8.2 | 63 ± 4.7 | -8.29 ± 6.4 | 97.95 ± 0.64
Cl.Cl.O=C(O)Cn1nnc(-c2ccc(CN(CCCCOc3ccc(CN4CCCC4)cc3)CCc3ccccc3)cc2)n1 | 7.51 ± 5.3 | -18.8 ± 5 | 6.13 ± 8.3 | -17.6 ± 4.2 | 3.69 ± 2.6 | -26.9 ± 12 | 11 ± 6.5 | 5.89 ± 17
COC1=CC=C(S(=O)(O/N=C2C=C(C(C(C)=C\2)=O)C)=O)C=C1 | 2.45 ± 1.2 | -3.63 ± 5.6 | 6.48 ± 2.3 | 3.85 ± 1.5 | 6.35 ± 3.8 | 0.996 ± 9.5 | 8.37 ± 3.3 | -1.7 ± 3.7
C=C1C(=O)O[C@H](CCC)[C@H]1C(=O)O | 0.817 ± 3 | 2.33 ± 5.5 | 3.75 ± 2.7 | -0.423 ± 6.2 | 0.478 ± 2.6 | -0.772 ± 6.7 | 2.9 ± 2 | 0.697 ± 4.5
CC1(C)CCC2=C(O1)c1ccccc1C(=O)C2=O | 10.1 ± 3.2 | 0.565 ± 6.8 | 2.63 ± 1.6 | -4.82 ± 5.1 | 6.33 ± 3.7 | -16.2 ± 7.7 | -0.871 ± 3.1 | 4.94 ± 2
COc1cc(/C=C/C(=O)CC(=O)/C=C/c2ccc(O)c(OC)c2)ccc1O | 10.4 ± 4.2 | 5.89 ± 9 | 5.4 ± 4.4 | 39.2 ± 7.2 | -1.8 ± 2.5 | 71.1 ± 12 | -2.46 ± 13 | 67.3 ± 7.6
COc1ccc(/C(Cl)=C(/C=O)c2ccc(OC)cc2)cc1 | -3.57 ± 3.7 | -5.33 ± 6.8 | 3.37 ± 5.7 | 3.21 ± 3.9 | 8.7 ± 7.1 | 0.384 ± 4.4 | 3.87 ± 1.3 | 12.1 ± 2.9
